# Source: PubChem BioAssay (National Center for Advancing Translational Sciences (NCATS))
# Rows were chosen to be rich in hits. Some 2.9% of all compounds tested hit in one or more screens of this group.
# GLP1R cytotox: cytotoxicity counter-screen for GLP-1 receptor inverse agonists. Potency, µM (top dose mostly 38.3 µM), inactives show at the highest dose activity change, negative = inhibition, most hits filed as inhibitors. 410,000 compounds, 0.13% hits. HEK293 cAMP-luciferase reporter cells, luminescence, 24 h;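 also: loss of luciferase light is scored as toxicity; potency is read from the fitted curve at half-maximal effect; % is scaled to controls: 0 for no effect and ±100 for the full control effect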
#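 To flag toxic compounds, the library was rerun on cells for 24 hr at 37 deg C and 5% CO2. Viability-linked luminescence was captured 12 min after adding luciferase detection reagent.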
# p53 reactivator: re-activators of mutant p53. H1299 p53-A138V BP100-luciferase reporter, luminescence, 24 h. Potency, µM (series often up to 92.2 µM), without a hit: top-dose activity change, positive = activation, hits mostly activators. 320,000 compounds, 0.063% hits; also: potency is read from the fitted curve at half-maximal effect; % of control where 0% means no effect; nearly all actives have a fitted effect of over 45% in size
#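 p53-null H1299 cells stably carrying temperature-sensitive p53-A138V and a BP100-luciferase reporter were pinned with compounds (4-point, 1:5 series) and held 24 hrs at 37 deg C. Luminescence was read 10 min after detection reagent.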
# GLP-1R agonist: activates the human GLP-1 receptor. Potency, µM (titrated, usually from 45.6 µM), inactives show at the highest dose activation, usual class: activators. 380,000 compounds, 0.007% hits. HEK293 GLP-1R CRE-luciferase, luminescence, 4-6 h; cells express a hypersensitive GLP-1R form. P43220; also: potency is read from the fitted curve at half-maximal effect; % of control where 0% means no effect
# GLP1R inv ag: acts as inverse agonist at human GLP-1 receptor. 410,000 compounds, 1.6% hits. Potency, µM (highest dose often 38.3 µM), for the others: at the highest dose activity change, negative = inhibition, actives largely listed as inhibitors. P43220. HEK293 GLP-1R CRE-luciferase, luminescence, 24 h; GLP-1R form is constitutively active. AID 624417; also: potency is read from the fitted curve at half-maximal effect; % is scaled to controls: 0 for no effect and ±100 for the full control effect; nearly all actives have a fitted effect of over 55% in size
#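 Readout was luciferase luminescence, measured 12 min after detection reagent at room temperature. Beforehand, GLP-1R reporter HEK293 cells had sat 12 h, then received compounds for 24 hr at 37 deg C.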
# ClpP mod: qHTS Assay for Activators of ClpP | ATP-dependent Clp protease proteolytic subunit (Bacillus subtilis (strain 168)), P80244 | purified B. subtilis ClpP, FRET peptide cleavage, 20 min | Potency, µM (highest dose often 57.5 µM), inactives show top-dose activity change, negative = active | 340,000 compounds, 1.9% hits | AID 651965, 2013; active = well fitted falling curve with a large enough effect; inconclusive = small, poorly fitted or top-dose-only effect; inactive = no such curve, though single readings can be large or run the other way; also: potency is read from the fitted curve at half-maximal effect; the source files actives as falling curves though it sought activators and does not explain the sign; nearly all actives have a fitted effect of over 65% in size
#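 FRET quenching reversal measured ClpP activation: 10 microg/mL B. subtilis ClpP at pH 8 with the FRET-FV decapeptide, read at 430 nm after 320 nm excitation. The 20-min minus 0-min signal was scaled between DMSO/no-enzyme wells and ADEP (5.8 microM final).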
# LDHA inh: blocks human lactate dehydrogenase A; P00338; purified LDHA, NADH/diaphorase-resazurin fluorescence; stronger effect = lower value; activity change, % (values are at about 110 or 230 µM); 480,000 compounds, 0.15% hits; in the data active = activity change below about -30%; inconclusive = mostly about -25% to -30%;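 also: plate controls were DMSO wells for no effect and wells without enzyme for full effect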
#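 Remaining NADH was detected by diaphorase (0.133 mg/mL) converting 37 µM resazurin to fluorescent resorufin, read at 0 and 20 minutes. The preceding 5-minute room-temperature reaction used 2 nM LDHA, 0.2 mM sodium pyruvate and 0.06 mM NADH at pH 7.4.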
# Numbers without * were called inactive; ? = inconclusive; / = not tested or not shown. Unless noted, calls follow the shape of the dose curve; as a rule, active = well fitted curve in the direction sought with a large enough effect; inconclusive = small, poorly fitted or top-dose-only effect, or another doubt; inactive = no such curve, though single readings can be large; an effect the other way counts as inactive or inconclusive.
SMILES,GLP1R cytotox,p53 reactivator,GLP-1R agonist,GLP1R inv ag,ClpP mod,LDHA inh
CC1CCN(C(=O)CSc2nc(C3CC3)nc3ccccc23)CC1,-5.2%,5.4%,22.1%,?,/,-1.9
Cc1cc(SCC(=O)N2CCOCC2)nc2c(C)cccc12,/,/,/,/,/,-5.1
COC(=O)c1ccc(CSc2ccccc2NC(=S)Nc2cccc(SC)c2)o1,-17.2%,/,14.1%,12.6µM*,-1.8%,-4.1
Cc1cc(C)c2c(-n3cccc3)c(C(=O)NCc3cccc(F)c3)sc2n1,0.7%,/,/,-14.8%,-1.5%,-2.5
O=C(Cn1nc(C(=O)O)c2ccccc2c1=O)Nc1ccccc1,/,/,/,/,/,-14.9
CCCCNc1c(-c2cccc(SC(C)CC)c2)nc2ccc(Cl)cn12 (centres undefined),1.2%,8.2%,8.3%,10µM*,-5.2%,4.7
CCOc1ccc(C(=O)NCC(=O)OCC(=O)Nc2ccc(C)c(S(=O)(=O)N(C)C)c2)cc1,-1.4%,3.1%,8.2%,3.7%,/,-31.4*
COc1ccc(B(O)O)cc1,/,/,/,/,-3.4%,-5.8
CCC(C)NC(=O)c1c(N)n(/N=C/c2cccnc2)c2nc3ccccc3nc12 (centres undefined),5.4%,1.3%,1.4%,-3.7%,25.1µM*,-7.2
Cc1ccc2c(c1)N(CCC(=O)NC(C)C)C(=O)CO2,-0.1%,1.3%,-22.8%,5.8%,28.2µM*,-1.9
CCOC(=O)C(CC)Oc1ccc2c(=O)c(Oc3ccccc3Br)coc2c1 (centres undefined),/,/,/,/,/,-30.5*
COc1ccc(NC(=O)c2cc(C)nc3c2c(C)nn3-c2ccc(C)cc2)cc1OC,-1.0%,/,/,-17.8%,9.1%,-9.1
O=C(C1COc2ccccc2O1)N1CCN(c2ccccc2)CC1 (centres undefined),7.7%,0.7%,0.9%,-8.8%,-2.5%,-2.2
Cc1ccc2cccc(OCC(=O)NCc3ccco3)c2n1,3.1%,1.3%,-2.7%,4.5%,-9.2%,9.0
CC1C(=O)C(C)C(c2cc(Cl)ccc2O)NC1c1cc(Cl)ccc1O (centres undefined),?,-12.7%,-2.8%,5.62µM*,/,6.6
O=C(c1ccc(OC2CCN(CCc3ccccc3)CC2)cc1)N1CCCCC1CCCO (centres undefined),-9.8%,-7.8%,-4.5%,11.2µM*,-0.2%,-12.6
CCCCN(Cc1cc2cc(OC)ccc2[nH]c1=O)C(=O)c1cc(OC)cc(OC)c1,/,/,/,/,/,8.9
Clc1cccc(COn2c(-c3ccc(Cl)cc3Cl)nc3ncccc32)c1,-19.3%,-7.4%,-16.0%,?,-29.8%,-1.8
CN(C(=O)c1ccc(-c2ccccc2)cc1)C1CCCCC1,0.8%,/,19.4%,10µM*,/,-2.4
CCc1ccc(-n2nc(C)c3c(C(=O)Nc4cc(OC)cc(OC)c4)cc(C)nc32)cc1,0.0%,/,/,5.01µM*,?,-6.7
CSc1ccc(C(=O)C2CCCN(C(=O)c3csc(C(C)=O)c3)C2)cc1 (centres undefined),-3.8%,-3.0%,1.0%,-16.8%,/,-10.5
CC(c1nc2ccccc2n1Cc1ccccc1)N1CCCCC1 (centres undefined),?,-5.9%,11.1%,1.26µM*,/,-7.0
O=C(Nc1ccc(CN2CCOCC2)cc1)c1ccc(Br)o1,2.7%,9.1%,-3.7%,-10.4%,-2.5%,-4.9
CCCCn1c(-c2ccc(Cl)cc2)nc2c(=O)n(C)c(=O)[nH]c21,1.7%,?,-9.7%,1.6%,11.2µM*,-3.2
N#C/C(=C\c1ccc(OCc2cccc(C(=O)O)c2)cc1)C(=O)NCc1ccco1,-4.7%,0.6%,-6.1%,8.91µM*,-3.1%,-3.1
SMILES,GLP1R cytotox,p53 reactivator,GLP-1R agonist,GLP1R inv ag,ClpP mod,LDHA inh
CCOc1cc(/C=N/NC(=O)CNc2cccc(C)c2)ccc1OC(=O)c1ccccc1,-24.8%,-4.9%,-4.3%,?,10µM*,-0.8
CC(=O)N(CC1CCCO1)c1nnc(-c2ccccn2)s1 (centres undefined),-11.9%,?,-7.7%,22.5%,15.8µM*,0.2
CC(C)Cn1c(CN2CCN(C)C(CCO)C2)nc2ccccc21 (centres undefined),-3.7%,5.3%,0.2%,-4.9%,0.3%,1.4
CCC(=O)Nc1ccc(SC#N)cc1C,-7.7%,-15.4%,-0.2%,-5.7%,-1.6%,-7.7
Cc1nn(-c2ccc(C(F)(F)F)cn2)c(C)c1Oc1ccccc1O,-29.6%,-2.4%,-0.7%,7.94µM*,-2.1%,-3.1
CN(C(=O)CSc1cc(C(=O)c2nccn2C)c2ccccc2n1)c1ccccc1,?,8.2%,5.7%,10µM*,/,0.3
Cc1c(NC(=S)N/N=C/c2ccc(N(C)C)cc2)c(=O)n(-c2ccccc2)n1C,10.1%,2.2%,-2.9%,?,31.6µM*,-4.1
CCSc1nnc(NC(=O)c2cccnc2Cl)s1,2.7%,?,-3.9%,0.5%,-2.3%,-14.1
CCn1c2ccccc2c2cc([N+](=O)[O-])ccc21,7.6%,3.5%,26.9%,?,/,0.5
CCN(c1ccc(NC(=O)COC(=O)c2ccc(C)s2)cc1)C(C)C,-4.8%,5.1%,-2.1%,?,-1.8%,1.8
CSc1ccc(CCNC(=O)c2ccc3c(c2)c(C)c(C)n3Cc2ccc(F)cc2)cc1,3.2%,/,/,-30.8%,?,0.3
COc1ccc2[nH]c(=O)c(CN(Cc3nnnn3Cc3ccc(F)cc3)CC3CCCO3)cc2c1 (centres undefined),-5.2%,-16.3%,0.7%,24.5%,?,-5.5
CN(C)c1ccc(/C=C/c2nccc3ccccc23)cc1,/,/,/,/,1.5%,3.6
CCCCNc1nc(-c2ccc([N+](=O)[O-])cc2)nc2ccccc12,/,/,/,/,/,0.9
COc1ccc(-c2nc(NC(=O)c3cc(OC)c(OC)c(OC)c3)sc2C)cc1,/,/,/,/,/,-2.1
